System: PRKCE
Conditions: concentration: 1 μM, replicates: in singlicate; n = 1
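Also: KINOMEscan kinase panel screen.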

SMILES | %Inh [%]
COc1ccc(-n2cnc3c(N)ncnc32)cc1 [SKF-97236] | 0
FC(F)(F)c1ccc(-c2ncn(CCCN3CCOCC3)c2-c2ccncc2)cc1 [SB-217780] | 35
CCc1nc(-c2cccc(C)c2)c(-c2ccncc2)s1 | 0
COC(=O)c1c(-c2ccccc2)c2cc(Br)ccc2c(=O)n1Cc1ccc(NC(=O)CCC(=O)O)cc1 | 0
Cc1ccc(-c2ccc3c(ccc4sc5c(c43)NC[C@@H](C)N=C5N(C)C)n2)cn1 | 36
Cc1nnc(-c2ccc(C)c(-c3ccc(C(=O)O)cc3)c2)o1 [GW608005] | 0
CCCNC(=O)Nc1ccc(Oc2ncnc3ccn(C)c23)cc1 | 3
Nc1n[nH]c2nnc(-c3ccccc3)c(-c3ccccc3)c12 [GW554060] | 15
COC(=O)c1c(-c2ccccc2)c2cc(Br)ccc2c(=O)n1Cc1ccc(S(C)(=O)=O)cc1 | 1
O=c1cc(N2CCOCC2)nc2n(Cc3ccc(F)c(Cl)c3)ccn12 [GSK2297099] | 0
COc1cc(Nc2nccc(N3CCC(NC(=O)C4COc5ccccc5O4)C3)n2)cc(OC)c1OC (stereo not drawn) [GSK1379761] | 3
CCCC(=O)Nc1n[nH]c2ncc(-c3cccc4ccccc34)cc12 [SB-642057] | 16
CCn1c(-c2nonc2N)nc2ccccc21 [SB-693162/GW549034] | 44
O=C(Nc1n[nH]c2nc(-c3ccccc3)c(Br)cc12)C1CC1 [SB-708998] | 0
Cn1c(=O)c(F)c(Nc2ccc(I)cc2F)c2c(=O)n(OC[C@H](O)CO)cnc21 | 0
COc1cc2nccc(Nc3ccc(OCc4ccc(NC(C)=O)cc4)cc3)c2cc1OC.Cl [GW440135] | 10
Cl.c1ccc(Cn2cnc3cc(Nc4ncnc5ccccc45)ccc32)cc1 [GW272142] | 4
Nc1ncnc2c1ncn2-c1cccc2ccccc12 [SKF-97184] | 5

SMILES | %Inh [%]
O=C(NCCNc1ccnc(Nc2ccc(F)cc2)n1)Nc1ccc2c(c1)OCO2 [GSK1379882] | 13
O=C(Nc1n[nH]c2cc(-c3ccccc3F)ccc12)C1CC1 [SB-733371] | 21
COc1ccc(-c2coc3ccc(-c4nnc(SCc5cccc(C#N)c5)o4)cc23)cc1 | 0
Cc1nc(N(C)[C@H]2CN(C(=O)CC#N)CC[C@H]2C)c2cc[nH]c2n1 | 0
Cc1cccc(-c2nc(Nc3ccc4c(cnn4C)c3)c3ccccc3n2)n1 [GW876731] | 15
Cl.NS(=O)(=O)c1cccc(Nc2cc(-c3ccc(F)cc3)n[nH]2)c1 [GW824645] | 12
COc1ccc(-c2cc3c(C)nc(N)nc3n([C@H]3CC[C@H](OCCO)CC3)c2=O)cn1 | 14
COc1ccc(-c2cc3c(C)nc(N)nc3n([C@H]3CC[C@H](O)CC3)c2=O)cn1 | 36
CN(C)c1cc(-c2ccc3c(N)n[nH]c3c2)nc(N)n1 [GSK2219329] | 0
O=C1NC(=O)C(c2ccccc2)=C1Nc1cccc(O)c1 [SB-390534] | 17
Fc1cccc(CSc2nnc(-c3ccc4c(c3)CCO4)o2)c1 | 0
COc1cc2ncn(-c3cc(OCCCc4ccccc4)c(C(N)=O)s3)c2cc1OC [GSK205189] | 0
COc1cc(Nc2ccnc3ccc(C(F)(F)F)cc23)cc(OC)c1OC [GW577382] | 19
COc1cccc(-n2cnc3c(N)ncnc32)c1 [SKF-97416] | 33
COc1cccc(C2=C(Nc3cccc(C(=O)O)c3)C(=O)NC2=O)c1 [SB-390770] | 15
Nc1nc(N)c2nc(-c3ccccc3)[nH]c2n1 [SKF-12778] | 4
CCC(=O)c1c(-c2ccccc2)c2cc(Cl)ccc2c(=O)n1Cc1cc(S(C)(=O)=O)n(CC(F)F)n1 | 0
CCS(=O)(=O)c1ccc(OC)c(Nc2ncc(-c3ccc(F)cc3)o2)c1.Cl [GW591947] | 0

Reference: article PMC5540273 (PLoS ONE, 2017)
